Reference: the supplement of paper PMC7556523
A number with no mark means an inactive call.

How the values were obtained:
[1] = system: Sporothrix brasiliensis CBS 133006; assay: growth inhibition relative to untreated control; higher = more growth inhibition (more antifungal activity), active = 80 or more; extreme values may be limits of the assay; conditions: 1 µM; 48 h
Outline: (§1)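 The reported figure is percent growth inhibition relative to untreated cells, from quadruplicate runs. Yeast-form cells of the reference isolates at 1 x 10^5 CFU/ml were exposed to library compounds at a final 1 μM for 48 h at 35°C in 5% CO2, and growth was assessed by microscopy and spectrophotometric readings.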

[2] = system: Sporothrix schenckii ATCC 32286; assay: as above; conditions: 1 µM; 48 h
Outline: as §1

SMILES	growth inhibition [1] [%]	growth inhibition [2] [%]
Cc1cc(O)nc(-n2nc(C)cc2C)n1	4.75	11.8
CC(C)NCC(=O)Nc1cccc(C(=O)Nc2cccc(C(F)(F)F)c2)c1	11.5	3.75
COc1nc2ccc(Br)cc2cc1[C@@H](c1ccccc1)[C@@](O)(CCN(C)C)c1cccc2ccccc12	21.5	17.8
CCOc1ccc(-c2nc(CNCCc3ccc(F)cc3)cs2)cc1	3.75	15.5
N#Cc1ccc(-c2cnc(N)c(-c3ccc(C(N)=O)cc3)n2)cc1	3.75	9
CC(=O)N1CCN(c2ccc(Oc3ccc(Cl)cc3O)cc2)CC1	3.5	0.75
COc1ccc(C2CC(c3cccs3)=NN2C(=O)c2ccco2)cc1OC (stereo unspecified)	0	18.8
O=C(Nc1cccc(-c2ccc(NCCCN3CCCC3)nc2)c1)c1ccccc1	14.8	6
Cc1cc(C)nc(-n2nc(C)cc2Nc2ccccc2)n1	17.2	1
O=C(c1ccc(F)cc1)N(CCNc1ccccc1)c1ccccc1	16.5	12.2
c1ccc(-c2nc(NC3CCCCC3)cc(C3CC3)n2)nc1	16.8	38.2
Cc1ccc(Oc2ccc(NC(=O)CNc3ccccc3N3CCCC3=O)cc2)cc1	0	0
NS(=O)(=O)c1cccc(-c2ccc3ncc(N4CCOCC4)nc3c2)c1	17	0
